High-throughput results deposited in PubChem BioAssay by Broad Institute.
The entries come from a sample that favours hits as a whole.
Tg IFNy HTS – blocks Toxoplasma gondii growth in the presence of IFN-gamma; Toxoplasma gondii growth in IFN-gamma-treated host cells; stronger effect = lower value; activity change, negative = inhibition, % (test concentration not listed); actives 3.8% (n = 69,000); in the data active = activity change below about -70%, passing the limit was not always enough;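 also: host cells are HeLa cells infected with Toxoplasma gondii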
* hit, by the source's call.

SMILES | Tg IFNy HTS
CCOc1ccc(C(=O)NCCc2sc(-c3cccc(C)c3)nc2C)cc1 | 117
CCN(CCc1nc2ccc(C)cc2[nH]1)C(=O)Cc1csc(C)n1 | -31
COCCN1CCC2(C1)c1ccccc1S(=O)(=O)N2CC1CC1 (configuration not stated) | 29
CCN1c2cc(C)ccc2-n2cccc2C12CCN(C(=O)NCc1ccco1)CC2 | 42
C=CCn1c(=O)c(C(=O)Nc2ccccc2CC)c(O)c2ccccc21 | 28
Cc1oc(-c2ccc(C(=O)NCCc3ccco3)cc2)nc1CN1CCN(c2ccccc2)CC1 | 17
CCOC(=O)c1[nH]c(C)c(S(=O)(=O)NC2CCCCNC2=O)c1C (configuration not stated) | -95*
CCn1c(CCNC(=O)Cc2c(F)cccc2Cl)nnc1SC | -3
CCCS(=O)(=O)N1C[C@H](N(C)Cc2ccco2)C2OCCCC21 (some centres not stated) | -5
COc1ccc(CSc2nc(C)cc(C)c2C#N)cc1 | -21
CCCCNC(=O)c1ccc(-c2nc(CN3CCc4ccccc43)c(C)o2)cc1 | -66
CCCCn1c(=O)c2c(nc3n2CCCN3CCc2ccccc2)n(C)c1=O | -97*
COc1cccc(C(=O)N2CCc3c([nH]c4ccccc34)C2c2ccc(Cl)cc2)c1 (configuration not stated) | -99*
O=C(CN1C(=O)CCc2cc(Br)ccc21)NCCC1=CCCCC1 | 60
O=C(c1cc(C(F)(F)F)cc(C(F)(F)F)c1)N1CC=CCC1 | 22
Cn1ncc2c(Sc3ccc(Cl)cc3)ncnc21 | -66
CC(=O)N1CCn2c(COCc3ccccn3)cnc2C1C (configuration not stated) | 0
O=S(=O)(c1ccc(F)cc1)N1C[C@@H]2[C@H](c3ccccc31)[C@@H](CO)N2Cc1ccccc1Cl | -3
O=C1CN(C(=O)CSc2nc(C3CCCCC3)nc3ccccc23)c2ccccc2N1 | -98*
CCOc1ccc(-c2nc3c(s2)CN(S(=O)(=O)c2ccccc2)CC3)cc1 | -49
O=C(Nc1cccc(C(F)(F)F)c1)Nc1csc(Cc2ccsc2)n1 | -93*
CN(C)S(=O)(=O)N1CCCCC1c1ccc(F)cc1 (configuration not stated) | 13
CCc1ccc(S(=O)(=O)N2CSC[C@@H]2C(=O)NCCc2csc(-c3ccccc3)n2)cc1 | -49
COc1ncc(C(=O)N2CCC(O)(c3ccc(C)cn3)CC2)cn1 | -19
CCc1nc(SCC(=O)NCCc2nc3c(C)c(C)ccc3[nH]2)n[nH]1 | 47
SMILES | Tg IFNy HTS
Cc1ccc(C2c3[nH]c4ccccc4c3CCN2C(=O)c2ccc3c(c2)OCO3)cc1 (configuration not stated) | -62
COCCN(Cc1cnn(C)c1)C(=O)CC1CNCCO1 (configuration not stated) | 5
COc1ccccc1NC(=O)N1C[C@@H]2N[C@H](C1)C2c1ccc(-c2cccc(C#N)c2)cc1 (some centres not stated) | -33
CNC(=O)c1nc2c(s1)CCN(C(=O)NCc1ccccc1)CC2 | 66
Cc1ccc(C)c(-c2[nH]ncc2CNC[C@@H]2CCNC[C@H]2O)c1 | 0
CS(=O)(=O)N1CCC2(CC1)CC(OCc1cccnc1)CO2 (configuration not stated) | -50
Cc1ccc(S(=O)(=O)Nc2ccc(-c3nc4ccccc4[nH]3)cc2)cc1 | -81*
CC(C)c1nn(-c2ccccc2)c2c1C(c1ccoc1)CC(=O)N2 (configuration not stated) | -28
COc1ccc(NC(=O)Nc2ccc(OC)c(OC3CCCC3)c2)cc1OC1CCCC1 | 139
O=C(NC(=S)N1CCOCC1)c1ccccc1 | 24
CCc1nccn1CCC(=O)N1CCc2onc(-c3ccccc3F)c2C1 | -11
Cc1nn(C(C)CC(=O)Nc2ccnn2C(C)C)c(C)c1Cl (configuration not stated) | -9
COc1cccc2c(=O)c3ccccc3oc12 | 39
O=C(NCC1CCCO1)c1csc(-c2ccc(N3CCCC3)nc2)n1 (configuration not stated) | -113*
O=C(Cn1nnc(-c2ccc(Cl)cc2)n1)NCCCN1CCOCC1 | -54
c1ccc2c(N3CCOCC3)nc(N3CCOCC3)nc2c1 | -4
CC(=O)NCc1csc(C2CCCN(S(=O)(=O)c3ccc(C)c(C)c3)C2)n1 (configuration not stated) | -20
Cc1nc(-c2ccc(Cl)cc2)sc1CCNC(=O)c1cc2ccccc2oc1=O | 77
Cc1ccc(-c2nnn(CC(=O)Nc3ccc(N4CCCS4(=O)=O)cc3)n2)cc1 | 5
Cc1n[nH]c(C)c1C(=O)N1CCC(c2n[nH]c(=O)n2-c2ccccc2)CC1 | -51
Cc1ccc(-c2nc(Cn3nnc(C(=O)NC4CCCC4)c3C)c(C)o2)cc1 | -101*
COc1ccc(NC(=O)C(=O)NCCc2sc(-c3ccc(C)cc3)nc2C)cc1OC | 12
COCCN1C[C@H]2[C@H](OC)CCN(Cc3ccc4ccccc4n3)[C@H]2C1 | 12
O=C(c1cnccn1)N1CCCC2(CCN(c3ccccn3)C2)C1 (configuration not stated) | 21
CN1CC[C@H]2OC[C@H](C(=O)NCCc3cccs3)C[C@H]2C1 | 64
SMILES | Tg IFNy HTS
Cc1cc(C)n(Cc2nc(-c3ccc(NC(=O)c4ccc(F)cc4)cc3)oc2C)n1 | -68
Cc1ccc(-c2csc(-c3cccn3CC(=O)NCCN3CCC(C)CC3)n2)cc1 | -52
COc1cccc(C(=O)NCCc2csc(-c3cccc(C)c3)n2)c1 | 366
C=C(C)Cc1c(C)nc(-c2ccc(Cl)cc2)nc1OC(=S)N(CC)CC | -98*
O=S(=O)(c1ccccc1F)N1CCC(c2nc3ccc(-c4ccncc4)cn3n2)CC1 | -28
COc1ccc(S(=O)(=O)Nc2ccc3c(c2)C(=O)N([C@@H](C)CO)C[C@H](C)[C@@H](CN(C)Cc2ccc(C(F)(F)F)cc2)OCCCC[C@@H](C)O3)cc1 | -86*
CCNC(=O)c1ccc(-c2nc(CN3CCN(c4ccccc4)CC3)c(C)o2)cc1 | 45
O=C(CN1CCC(NC(=O)c2ccc(F)cc2)CC1)Nc1ccc2c(c1)CCC2 | 43
COc1cc2c(cc1OC)C(C)=NC1(CCCCC1)C2 | 24
O=C(O)/C=C/c1ccc(O)c(O)c1 | 7
CC(C)(C)Cn1c(N)nc2ccc(-c3[nH]c(C(C)(C)C)nc3-c3ccc(F)cc3)nc21 | -83*
Cn1cc(CNC2CCc3c(ccc(=O)n3C)C2)cn1 (configuration not stated) | -11
COCCN1C(=O)CCc2cc(NS(=O)(=O)c3ccc4c(c3)OCCO4)ccc21 | 88
CCN(CC)C(=O)Sc1nc2cc(Cl)ccc2s1 | -51
O=c1cc(Nc2ccc(OC(F)(F)F)cc2)c2ccccc2o1 | -102*
